We go through 25 compounds from PubChem BioAssay (NCI).

Holding throughout (assay): NCI-60 one-dose screen, 48 h (100 = growth as untreated, 0 = no growth, -100 = all killed)
Conditions in all cases: 10 µM unless noted

Assay [1] deals with RPMI-8226 leukemia.
Assay [2] has as its system OVCAR-8 ovarian.
The subject of assay [3] is OVCAR-5 ovarian.
In assay [4] the test system is OVCAR-4 ovarian.
The subject of assay [5] is SK-OV-3 ovarian.
The subject of assay [6] is IGROV1 ovarian.
For assay [7], the system named is OVCAR-3 ovarian.
For assay [8], the system named is HS 578T breast.
For assay [9], the system named is NCI/ADR-RES ovarian.
The subject of assay [10] is T-47D breast.

The panel holds about 83,000 compounds, 20% with a hit somewhere; the sample as a whole holds those more often.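 Treatment: one concentration, 48 hours, 96-well format. Scoring: percent growth, with anything below 10 considered active.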 Values without a mark were called inactive. Activity calls are given as the source filed them.

On to `CSc1nc(-c2ccc(F)cc2)c(C#N)c(N2CCOCC2)n1`, for which the growth was 89.2% in assay [1]; 92.9% in assay [2]; 89.2% in assay [3]; 90.6% in [4]; 97.3% in assay [5]; 92% in assay [6]. The growth in assay [7] is 98.1%; in assay [8], 91.4%; in [9], 97.5%; in assay [10] it was 79.7%.
With `O=C1CCC23OC(c4ccccc4N12)C(O)C(O)C3O` (stereo not given), the growth is 103% in assay [1]; 99.3% in assay [2]; 110% in assay [3]; 105% in assay [4]; 117% in [5]; 98.2% in assay [6]. In addition, the growth was 96.3% in assay [7], 105% in assay [8], 101% in assay [9] and 110% in assay [10].
With `CC(=O)Nc1c(C(=O)Nc2ccccc2)sc2nc3c(cc12)C(OC(C)=O)CCC3` (stereo not given), the growth is 107% in assay [1]; 105% in assay [2]; 108% in assay [3]; 108% in [4]; 46.6% in assay [5]; 109% in assay [6]. In addition, the growth in [7] was 104%; in assay [8], 102%; in assay [9], 88.4%; in assay [10] it was 93.5%.
With `COc1ccc(NC(=O)c2ccc(Nc3ncnc4[nH]c(C)c(C)c34)cc2)cc1`, the growth in [1] is 111%; in [2] it was 98.9%; in assay [3] it was 108%; in assay [4], 126%; in assay [5], 109%; in assay [6], 110%. Further, the growth in assay [7] is 103%; in assay [8], 113%; in assay [9] it was 103%; in assay [10] it was 89.2%.
Take `C#Cc1ccccc1NC(=O)c1sc2nc3c(cc2c1N)CCCCCC3`: the growth is 56.4% in assay [1]; 75.7% in [2]; 93.1% in [3]; -19% (active) in assay [4]; 36.9% in assay [5]; 74.5% in [6]. Moreover, the growth is 30.9% in assay [7], 8.22% (active) in assay [8], 67.4% in assay [9] and 49.7% in assay [10].
Take `COc1cc2c(cc1OC)C(Sc1ccc(Cl)cc1)c1c(nc(N)c(C#N)c1N)O2` (stereo not given): the growth in assay [1] was -24.2% (active); in assay [2], 1.28% (active); in [3], 10.8%; in [4], -14.8% (active); in assay [5], 56.1%; in [6] it was -25.5% (active). For the same compound, the growth in assay [7] was -69.6% (active); in assay [8], 30.8%; in [9], 1.5% (active); in [10], -3.7% (active).
As to `O=C(/C(=C/c1ccc([N+](=O)[O-])cc1)SCc1ccc(Cl)cc1)c1ccc(F)cc1`, the growth in assay [1] is -25.6% (active); in assay [2], 57.8%; in assay [3], 95.4%; in assay [4] it was 60.9%; in [5], 63.9%; in assay [6], 58.4%. The growth in [7] was 54%; in assay [8], 27.9%; in [9], 51%; in [10], 36.4%.
`C=CCn1c(SCC(=O)Nc2ccc(C(=O)/C=C/c3cc(OC)c(OC)c(OC)c3)cc2)nnc1-c1ccc(Cl)cc1`: the growth in assay [1] was -21.6% (active); in [2], 7.91% (active); in assay [3], 88.9%; in [4] it was 37.3%; in [5], 51.4%; in [6], 14.3%. Further, the growth was -41.9% (active) in assay [7], 48.6% in assay [8], 41.3% in assay [9] and 18.1% in [10].
For the compound `Nc1ccc(C2=NN(C(=O)c3cc(-c4ccc(Cl)cc4)nc4ccccc34)C(c3ccccc3)C2)cc1` (stereo not given), the growth in [1] was 8.12% (active); in [2] it was 37.5%; in assay [3], 73.4%; in assay [4], 63.1%; in assay [5], 24.6%; in assay [6], 50.9%. In addition, the growth in [7] was 3.55% (active); in [8], 29.4%; in assay [9], 12.7%; in [10], 30.8%.
In the case of `COc1ccc(Nc2cc(NC(=O)CNc3cc(OC)c(Cl)c(OC)c3Cl)ncn2)cc1`, the growth in [1] was 62.5%; in [2], 78.2%; in assay [3], 88.1%; in [4] it was 80.1%; in assay [5] it was 79.8%; in assay [6], 74.2%. In addition, the growth in assay [7] is 81.6%; in assay [8] it was 83.4%; in [9], 84.8%; in [10] it was 47.1%.
Turning to `O=CN1N=C(c2ccc(Cl)cc2)CC1c1cccc(Nc2ccnc3cc(C(F)(F)F)ccc23)c1` (stereo not given), the growth in assay [1] is 26.4%; in assay [2], 52.8%; in assay [3] it was 99.7%; in assay [4], 36.1%; in assay [5], 72.4%; in assay [6], 74.2%. For the same compound, the growth in assay [7] is 62.2%; in assay [8], 87.7%; in assay [9], 55.4%; in assay [10], 42.6%.
Consider `C[C@H]1[C@H](C)CC[C@]2(C(=O)OCCOCCOCC[P+](c3ccccc3)(c3ccccc3)c3ccccc3)CC[C@]3(C)C(=CC[C@@H]4[C@@]5(C)CC[C@H](OC(=O)C(Cl)Cl)C(C)(C)[C@@H]5CC[C@]43C)[C@H]12`, for which the growth in assay [1] was 0.348% (active); in assay [2], 11%; in assay [3], 37.3%; in assay [4] it was 6.72% (active); in assay [5], -0.459% (active); in assay [6], 15.1%. In addition, the growth in [7] is 16.1%; in assay [8] it was 38.4%; in [9], 69%; in assay [10] it was 21.8%.
For the compound `COc1ccc(/C=C/C(=O)Nc2ncnc3nc[nH]c23)cc1`, the growth in assay [1] was 99%; in assay [2] it was 103%; in assay [3] it was 118%; in assay [4] it was 98.8%; in assay [5], 113%; in assay [6], 105%. Also, the growth was 104% in assay [7], 101% in [8], 96.6% in assay [9] and 91.2% in assay [10].
Turning to `COc1ccc(-c2cs/c(=N\N=C\c3ccc(O)cc3O)n2/N=C/c2ccc(O)cc2O)cc1`, the growth in assay [1] was -25.9% (active); in assay [2] it was -17.1% (active); in assay [3], 10.6%; in assay [4] it was -7.88% (active); in [5] it was -30.8% (active); in assay [6], -17.2% (active). The growth in assay [7] was -63.5% (active); in assay [8], 24.1%; in [9], -12.4% (active); in [10], -36.8% (active).
With `CN1C(=O)c2cc(Cl)nc3c(NC(=O)c4cccc(Cl)c4)c(Cl)c(NC(=O)c4cccc(Cl)c4)c1c23`, the growth was 38.4% in [1]; 2.78% (active) in [2]; 88.7% in assay [3]; -22.7% (active) in [4]; 86.4% in [5]; -66.2% (active) in assay [6]. The growth in assay [7] is -52.7% (active); in assay [8] it was -12.3% (active); in assay [9], 27.5%; in assay [10], 22.1%.
On to `O=C(/C(=C/c1ccc([N+](=O)[O-])cc1)SCc1ccccc1)c1ccc(Cl)cc1`, for which the growth in assay [1] was -15.8% (active); in assay [2], 76.2%; in [3] it was 95.4%; in assay [4] it was 74.5%; in assay [5] it was 87.6%; in [6] it was 57%. Besides, the growth was 70.6% in [7], 75.7% in [8], 62% in [9] and 47.8% in [10].
On to `O=C(Nc1nc2ccc(C(F)(F)F)cc2s1)c1cc(Cl)ccc1O`, for which the growth in assay [1] is -5.53% (active); in [2], 12.9%; in [3] it was 28%; in assay [4] it was 20.2%; in [5], -16.2% (active); in assay [6] it was 30.8%. In addition, the growth in assay [7] is 8.08% (active); in assay [8], 5.64% (active); in assay [9] it was -4.36% (active); in assay [10] it was -5.13% (active).
On to `Nn1c(SCC(=O)Nc2ccc(Cl)cc2)nnc1-c1cc(F)c(Cl)cc1Cl`, for which the growth was 76.8% in assay [1]; 89.9% in [2]; 66.5% in assay [3]; 85.9% in [4]; 89.9% in assay [5]; 89.9% in assay [6]. The growth in assay [7] was 84.2%; in assay [8] it was 99.7%; in [9], 93.5%; in assay [10], 67.3%.
Regarding `C=C1C(=O)O[C@H]2[C@H]1CC/C(COC(=O)c1cccnc1N)=C\CC[C@@]1(C)O[C@@H]21`, the growth was -19.2% (active) in [1]; 14.9% in assay [2]; 36.1% in assay [3]; 54.7% in [4]; 71.3% in assay [5]; 13.8% in [6]. The growth in assay [7] is -4.59% (active); in assay [8], 28.9%; in assay [9], 31.9%; in [10], 50.7%.
Consider `CC(C)NS(=O)(=O)c1cccc(-c2ccc3c4c(n(CCCN(C)C)c(=O)c3c2)-c2ccccc2C4=O)c1`, for which the growth was 80.9% in assay [1]; 76.4% in assay [2]; 117% in assay [3]; 101% in assay [4]; 104% in assay [5]; 90% in assay [6]. Moreover, the growth is 110% in assay [7], 99.8% in assay [8], 103% in [9] and 97.1% in [10].
With `O=C(NCc1ccccc1)c1ccc2c(c1)NC(=O)[C@@H]1CCCN21`, the growth in assay [1] is 105%; in [2], 106%; in assay [3], 100%; in [4] it was 112%; in [5] it was 111%; in assay [6], 104%. In addition, the growth in assay [7] was 101%; in assay [8], 90.7%; in [9] it was 98.3%; in assay [10], 108%.
As to `COc1ccc2nc(-c3ccc(OC)c(OC)c3)cc(-c3nnc(SCC(=O)Nc4ccc(C(C)=O)cc4)o3)c2c1`, the growth was 90.8% in [1]; 102% in assay [2]; 109% in [3]; 106% in assay [4]; 109% in [5]; 113% in assay [6]. For the same compound, the growth in [7] is 111%; in assay [8] it was 97.3%; in assay [9] it was 108%; in assay [10], 94.6%.
Turning to `COC(=O)c1oc2c(C(=O)/C=C/c3ccc(OC)cc3)c(OCCCN3CCCCC3)ccc2c1C`, the growth in assay [1] is -65.7% (active); in assay [2], -22.7% (active); in [3], 23.3%; in assay [4], 14.1%; in assay [5] it was 28.5%; in assay [6], 9.13% (active). Moreover, the growth in assay [7] is 26.5%; in [8], 12.6%; in assay [9] it was 0.873% (active); in [10], 38.5%.
Take `C=CCn1c(CN2CCN(c3cc4c(cc3F)c(=O)c(C(=O)O)cn4C3CC3)CC2)n[nH]c1=S`: the growth in [1] was 109%; in [2], 100%; in [3], 94%; in assay [4], 105%; in assay [5], 108%; in assay [6], 96.2%. For the same compound, the growth is 102% in assay [7], 95% in [8], 99.2% in assay [9] and 103% in assay [10].
Regarding `CC[C@]12C=CCN3CC[C@@]4(c5ccc(OC)cc5N(C)[C@H]4[C@@](O)(C(=O)OC)[C@@H]1OC(=O)CCC(=O)O[C@H]1CC[C@H]4[C@@H]5CC[C@H]6CC(=O)CC[C@]6(C)[C@H]5CC[C@]14C)[C@@H]32`, the growth was 0.329% (active) in [1]; 25.7% in [2]; 34.6% in assay [3]; 36.6% in assay [4]; 35.3% in [5]; 28.6% in assay [6]. Besides, the growth is 23.8% in assay [7], 43.4% in assay [8], 25.4% in assay [9] and 8.78% (active) in assay [10].
